# Experimental data as given in PubChem BioAssay AID1159580 (chemical genetic matrix, 2015).
# “And” between values parts separate entries of the source, which are not always exact repeats. Equal entries are not always repeated. Hit rate of the full screen: of about 5,500 compounds, about 2,000 (36%) were called active. Roughly 18% stayed inconclusive and do not appear here. No stated cut-off is given here; in the data, active means normalized growth mostly below about 0.91 (no sharp cut-off); inconclusive means no clear call, values can overlap the other calls; inactive means mostly above about 0.92. The list shows a part of the results.
# Experiment: chemical genetic growth profiling, strain panel (AID 1159580);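 further: tested at 20 µM; growth read once vehicle control cultures reached saturation at 30 °C; 1 = growth at the plate median or of vehicle wells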
# Settings: S. cerevisiae deletion strains, growth OD
smiles,measurement,setting,value
COc1ccc2c(c1)OCc1c-2oc2cc(OC)ccc12,normalized growth,"locus YAL021C, strain ccr4, stronger effect = lower value",0.901 (active)
same,normalized growth,"locus YAL026C, strain drs2, stronger effect = lower value",0.764 (active)
same,normalized growth,"locus YAL030W, strain snc1, stronger effect = lower value",0.919 (active)
same,normalized growth,"locus YBL061C, strain skt5, stronger effect = lower value",0.864 (active)
same,normalized growth,"locus YBR009C, strain hhf1, stronger effect = lower value",0.737 (active)
same,normalized growth,"locus YBR021W, strain FUR4, stronger effect = lower value",0.946 (inactive)
same,normalized growth,"locus YBR023C, strain chs3, stronger effect = lower value",0.862 (active)
same,normalized growth,"locus YBR171W, strain sec66, stronger effect = lower value",0.973 (inactive)
same,normalized growth,"locus YBR229C, strain ROT2, stronger effect = lower value",0.997 (inactive)
same,normalized growth,"locus YBR231C, strain swc5, stronger effect = lower value",0.909 (active)
same,normalized growth,"locus YBR279W, strain paf1, stronger effect = lower value",0.894 (active)
same,normalized growth,"locus YCL011C, strain gbp2, stronger effect = lower value",0.792 (active)
same,normalized growth,"locus YCL016C, strain dcc1, stronger effect = lower value",0.858 (active)
same,normalized growth,"locus YCL029C, strain bik1, stronger effect = lower value",1 (inactive)
same,normalized growth,"locus YCL069W, strain vba3, stronger effect = lower value",0.945 (inactive)
same,normalized growth,"locus YCR088W, strain abp1, stronger effect = lower value",0.945 (inactive)
same,normalized growth,"locus YDL005C, strain med2, stronger effect = lower value",1.02 (inactive)
same,normalized growth,"locus YDL035C, strain GPR1, stronger effect = lower value",0.955 (inactive)
same,normalized growth,"locus YDL040C, strain nat1, stronger effect = lower value",0.988 (inactive)
same,normalized growth,"locus YDL101C, strain DUN1, stronger effect = lower value",0.915 (inactive)
same,normalized growth,"locus YDL134C, strain PPH21, stronger effect = lower value",0.908 (inactive)
same,normalized growth,"locus YDL185W, strain tfp1, stronger effect = lower value",1.05 (inactive)
same,normalized growth,"locus YDL192W, strain arf1, stronger effect = lower value",1.01 (inactive)
same,normalized growth,"locus YDR001C, strain nth1, stronger effect = lower value",0.989 (inactive)
same,normalized growth,"locus YDR069C, strain doa4, stronger effect = lower value",0.959 (inactive)
same,normalized growth,"locus YDR101C, strain arx1, stronger effect = lower value",0.997 (inactive)
same,normalized growth,"locus YDR137W, strain rgp1, stronger effect = lower value",0.415 (active)
same,normalized growth,"locus YDR150W, strain NUM1, stronger effect = lower value",0.991 (inactive)
same,normalized growth,"locus YDR159W, strain sac3, stronger effect = lower value",0.724 (active)
same,normalized growth,"locus YDR162C, strain NBP2, stronger effect = lower value",0.872 (inactive)
same,normalized growth,"locus YDR195W, strain ref2",1.08 (inactive)
same,normalized growth,"locus YDR297W, strain sur2, stronger effect = lower value",0.894 (active)
same,normalized growth,"locus YDR318W, strain mcm21, stronger effect = lower value",0.988 (inactive)
same,normalized growth,"locus YDR334W, strain swr1, stronger effect = lower value",1.01 (inactive)
same,normalized growth,"locus YDR335W, strain msn5, stronger effect = lower value",0.857 (active)
same,normalized growth,"locus YDR388W, stronger effect = lower value",1 (inactive)
same,normalized growth,"locus YDR392W, strain spt3, stronger effect = lower value",0.162 (active)
same,normalized growth,"locus YDR502C, strain sam2, stronger effect = lower value",0.985 (inactive)
same,normalized growth,"locus YEL003W, strain gim4, stronger effect = lower value",0.806 (active)
same,normalized growth,"locus YEL037C, strain rad23, stronger effect = lower value",0.986 (inactive)
same,normalized growth,"locus YEL061C, strain CIN8 (second series), stronger effect = lower value",0.777 (active)
same,normalized growth,"locus YEL061C, strain CIN8, stronger effect = lower value",0.666 (active)
same,normalized growth,"locus YER015W, strain faa2, stronger effect = lower value",0.9 (active)
same,normalized growth,"locus YER016W, strain bim1, stronger effect = lower value",0.87 (active)
same,normalized growth,"locus YER110C, stronger effect = lower value",0.995 (inactive)
same,normalized growth,"locus YER111C, strain swi4, stronger effect = lower value",0.84 (active)
same,normalized growth,"locus YER155C, strain BEM2 (second series), stronger effect = lower value",0.505 (active)
same,normalized growth,"locus YER155C, strain BEM2, stronger effect = lower value",0.941 (inactive)
same,normalized growth,"locus YFR010W, strain ubp6, stronger effect = lower value",0.942 (inactive)
same,normalized growth,"locus YGL078C, strain dbp3, stronger effect = lower value",1.03 (inactive)
same,normalized growth,"locus YGL086W, strain mad1, stronger effect = lower value",0.947 (inactive)
same,normalized growth,"locus YGL167C, strain pmr1, stronger effect = lower value",0.977 (inactive)
same,normalized growth,"locus YGL173C, strain kem1, stronger effect = lower value",0.851 (active)
same,normalized growth,"locus YGL227W, strain vid30, stronger effect = lower value",0.935 (inactive)
same,normalized growth,"locus YGL240W, strain doc1, stronger effect = lower value",0.756 (active)
same,normalized growth,"locus YGL248W, strain PDE1, stronger effect = lower value",0.84 (active)
same,normalized growth,"locus YGL253W, strain hxk2, stronger effect = lower value",0.866 (active)
same,normalized growth,"locus YGR078C, strain PAC10, stronger effect = lower value",0.943 (inactive)
same,normalized growth,"locus YGR135W, strain pre9, stronger effect = lower value",1.01 (inactive)
same,normalized growth,"locus YGR252W, strain gcn5, stronger effect = lower value",0.967 (inactive)
same,normalized growth,"locus YHR013C, strain ard1, stronger effect = lower value",0.975 (inactive)
same,normalized growth,"locus YHR027C, strain rpn1, stronger effect = lower value",0.916 (active)
same,normalized growth,"locus YHR030C, strain SLT2, stronger effect = lower value",0.966 (inactive)
same,normalized growth,"locus YHR079C, strain IRE1 (second series), stronger effect = lower value",1 (inactive)
same,normalized growth,"locus YHR079C, strain IRE1, stronger effect = lower value",0.951 (inactive)
same,normalized growth,"locus YHR094C, strain hxt1, stronger effect = lower value",1.02 (inactive)
same,normalized growth,"locus YHR129C, strain ARP1, stronger effect = lower value",0.779 (active)
same,normalized growth,"locus YHR142W, strain chs7, stronger effect = lower value",0.659 (active)
same,normalized growth,"locus YHR200W, strain rpn10, stronger effect = lower value",1.01 (inactive)
same,normalized growth,"locus YIL066C, strain RNR3, stronger effect = lower value",0.745 (active)
same,normalized growth,"locus YIL073C, strain SPO22, stronger effect = lower value",1.18 (inactive)
same,normalized growth,"locus YIL125W, strain kgd1, stronger effect = lower value",0.996 (inactive)
same,normalized growth,"locus YIR030C, strain dcg1, stronger effect = lower value",1 (inactive)
same,normalized growth,"locus YJL092W, strain hpr5, stronger effect = lower value",0.943 (inactive)
same,normalized growth,"locus YJL095W, strain BCK1 (second series), stronger effect = lower value",0.761 (active)
same,normalized growth,"locus YJL095W, strain BCK1, stronger effect = lower value",0.542 (active) and 0.952 (inactive)
same,normalized growth,"locus YJL115W, strain asf1, stronger effect = lower value",0.995 (inactive)
same,normalized growth,"locus YJL129C, strain trk1, stronger effect = lower value",0.839 (active)
same,normalized growth,"locus YJL134W, strain LCB3, stronger effect = lower value",1.01 (inactive)
same,normalized growth,"locus YJL154C, strain vps35, stronger effect = lower value",1 (inactive)
same,normalized growth,"locus YJL164C, strain tpk1, stronger effect = lower value",0.79 (active)
same,normalized growth,"locus YJL166W, strain qcr8, stronger effect = lower value",0.779 (active)
same,normalized growth,"locus YJL168C, strain set2, stronger effect = lower value",1.01 (inactive)
same,normalized growth,"locus YJR043C, strain POL32, stronger effect = lower value",0.953 (inactive)
same,normalized growth,"locus YJR066W, strain TOR1, stronger effect = lower value",0.876 (inactive)
